JMJD2A Tudor inh = qHTS Assay for Inhibitors of JMJD2A-Tudor Domain; 390,000 compounds, 4.4% hits; AID 504339, 2011; Lysine-specific demethylase 4A (Homo sapiens), O75164; Potency, µM (titrated, usually from 114 µM), for the others: top-dose activity change, negative = inhibition, actives largely listed as inhibitors; AlphaScreen JMJD2A-Tudor / H3K4me3 peptide binding; further: potency means the concentration at half of the fitted maximal effect; on the % scale 0 is the no-effect control and ±100 the full control effect; nearly all actives have a fitted effect of over 50% in size
PI5P4K alpha inh = qHTS for Inhibitors of phosphatidylinositol 5-phosphate 4-kinase (PI5P4K); PI5P4Kalpha enzyme, ADP-Glo luminescence, 60 min; active compounds read low; max response, %; 330,000 compounds, 1.2% hits; active means max response of -50% or lower; inconclusive means between -30% and -50%; inactive means -30% or higher; further: value at the top dose of about 77 µM; on the % scale 0 is the no-effect control and ±100 the full control effect
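Controls without substrate or without enzyme flank wells where PI5P4Kalpha converts substrate using 5 microM ATP (final). Incubation lasts 60 minutes at room temperature; ADP formed is read by ADP-Glo luminescence.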
KAT2A inh = qHTS Assay for Inhibitors of GCN5L2; 390,000 compounds, 0.21% hits; Histone acetyltransferase KAT2A (Homo sapiens), Q92830; GCN5L2 HAT assay, ThioGlo1 CoA-SH fluorescence; Potency, µM (doses to about 58.9 µM), inactives show at the top dose activity change, negative = inhibition, usual class: inhibitors; further: potency means the concentration at half of the fitted maximal effect; on the % scale 0 is the no-effect control and ±100 the full control effect
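GCN5L2 (20 nM) in 50mM HEPES pH 7.5, 0.1mM EDTA, 0.01% Tween-20 preincubated 15 min with compounds at room temperature. Reaction started with H3(1-25) 75uM, acetyl-CoA 70uM, ThioGlo1 50uM; CoA-thiol fluorescence (Ex340/Em540) read at 0 and 20 min.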
PLK1 PBD inh = qHTS for Inhibitors of PLK1-PDB (polo-like kinase 1 - polo-box domain): Primary Screen. Serine/threonine-protein kinase PLK1 (Homo sapiens), P53350. Plk1 PBD binding of FITC phosphopeptide, fluorescence polarization. Potency, µM, for inactives: max response, negative = inhibition, usual class: inhibitors. 360,000 compounds, 2.8% hits. AID 720504, 2013; further: potency means the concentration at half of the fitted maximal effect; series mostly up to about 57 µM; on the % scale 0 is the no-effect control and ±100 the full control effect; nearly all actives have a fitted effect of over 65% in size
Target sequence (P53350 whole entry, looked up, the tested form may be a part): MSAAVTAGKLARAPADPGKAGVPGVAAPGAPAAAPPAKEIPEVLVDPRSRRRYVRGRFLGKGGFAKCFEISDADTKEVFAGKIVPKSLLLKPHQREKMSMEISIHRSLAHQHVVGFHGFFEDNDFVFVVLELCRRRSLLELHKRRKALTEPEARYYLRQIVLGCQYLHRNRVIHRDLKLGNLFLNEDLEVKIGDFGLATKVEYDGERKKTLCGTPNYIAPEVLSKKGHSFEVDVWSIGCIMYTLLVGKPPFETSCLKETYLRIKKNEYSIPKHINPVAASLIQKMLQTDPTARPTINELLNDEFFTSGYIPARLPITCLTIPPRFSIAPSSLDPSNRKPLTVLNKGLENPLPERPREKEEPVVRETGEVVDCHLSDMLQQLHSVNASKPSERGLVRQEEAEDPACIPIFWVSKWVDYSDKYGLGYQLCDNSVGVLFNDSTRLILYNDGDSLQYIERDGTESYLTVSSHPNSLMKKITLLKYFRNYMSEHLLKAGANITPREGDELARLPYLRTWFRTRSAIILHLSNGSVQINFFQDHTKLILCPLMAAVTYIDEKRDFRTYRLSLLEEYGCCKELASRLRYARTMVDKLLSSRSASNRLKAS
HP1b chromo inh = HTS for Inhibitors of HP1-beta Chromodomain Interactions with Methylated Histone Tails | Potency, µM (titrated, usually from 114 µM), for inactives: top-dose activity change, negative = inhibition, most hits filed as inhibitors | AID 540317, 2011 | Chromobox protein homolog 1 (Homo sapiens), P83916 | 390,000 compounds, 0.56% hits | AlphaScreen HP1-beta / biotin-H3K9me3 peptide binding; further: potency means the concentration at half of the fitted maximal effect; nearly all actives have a fitted effect of over 70% in size
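Compound inhibition of the preformed complex between 50 nM HP1-beta and 50 nM biotinylated H3K9me3 peptide was read by AlphaScreen. Buffer was PBS pH 7.4 with 0.01% Tween-20. Incubations ran 30 min at room temperature, with 10 ug/mL donor/acceptor beads.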
BAZ2B inh = qHTS Assay for Inhibitors of BAZ2B. Bromodomain adjacent to zinc finger domain protein 2B (Homo sapiens), Q9UIF8. AlphaScreen BAZ2B-H3K14Ac peptide displacement. Potency, µM (titrated, usually from 114 µM), for the others: at the top dose activity change, negative = inhibition, most hits filed as inhibitors. 360,000 compounds, 4.4% hits; further: potency means the concentration at half of the fitted maximal effect; on the % scale 0 is the no-effect control and ±100 the full control effect; nearly all actives have a fitted effect of over 60% in size
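In this displacement format the biotinylated H3(5-23) peptide acetylated at Lys14 serves as ligand at 50 nM, with BAZ2B at 50 nM in PBS pH 7.4 containing 0.01% Tween-20. Donor and acceptor beads are 10 ug/mL final.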
An asterisk follows results filed as active; ? = inconclusive; · = no result given; [ ] = remark or other dose. Only some compounds are listed: those with a hit (about 7% of all), similar ones and a draw of the others. Unless noted, the call rests on the fitted dose curve; in most records, active means well fitted curve in the direction sought with a large enough effect; inconclusive means small, poorly fitted or top-dose-only effect, or another doubt; inactive means no such curve, though single readings can be large; an effect the other way counts as inactive or inconclusive.

SMILES	JMJD2A Tudor inh	PI5P4K alpha inh	KAT2A inh	PLK1 PBD inh	HP1b chromo inh	BAZ2B inh
Cc1cc(C)c2nc(N3C(=O)C(O)=C(C(=O)c4ccco4)C3c3cccc(O)c3)sc2c1 (stereo unspecified)	?	-60*	?	27µM*	-9%	?
COc1cccc(C(=O)Nc2ccncc2)c1OC	1%	2	-17%	2%	24%	-22%
COc1ccccc1Nc1ccc(C(=O)O)cc1[N+](=O)[O-]	-28%	-4	-10%	1%	10%	-34%
COc1ccc(-c2n[nH]c(=S)n2CC(C)C)cc1	4µM*	-6	1%	-11%	7%	0%
CCCC(=O)Nc1nnc(SCC(=O)N2CCCCC2)s1	71µM*	-16	-1%	?	?	3%
O=C(NC1CCCCCCC1)c1cc(-c2ccccn2)nc2ccccc12	?	-29	-12%	27µM*	5%	-13%
COC(=O)c1ccccc1OCCCOc1ccc(C)cc1OC	·	·	-7%	·	·	-37%
Cc1ccc2c(c1)c1c(n2CC(O)CNC2CCCC2)CCCC1 (stereo unspecified)	18µM*	-1	-4%	-8%	?	45µM*
CC(C(=O)Nc1ccccn1)N1C(=O)c2ccccc2S1(=O)=O (stereo unspecified)	-19%	5	2%	-8%	17%	4%
Cc1cc(O)c(C(=O)/C=C/c2cccc([N+](=O)[O-])c2)c(=O)o1	?	-86*	?	?	-1%	?
N#CCCn1cc(C(=O)NCc2ccccc2)c(-c2cccs2)n1	-5%	9	-5%	7%	37%	-4%
Cc1coc2c(C)c3oc(=O)c(CCC(=O)N[C@H](C(=O)O)C(C)C)c(C)c3cc12	·	4	·	2%	·	·
CCCC(=O)c1ccc(OC(=O)c2c(-c3ccccc3Cl)noc2C)cc1	31%	·	-1%	·	76%	22%
CC(C)CCn1c(SCC(=O)Nc2ccccc2C(F)(F)F)nc2nccnc2c1=O	-27%	11	-9%	-20%	12%	79µM*
CCOc1ccc(NS(=O)(=O)c2ccc(C(=O)N(C)Cc3cccc(OC)c3OC)cc2)cc1	89µM*	8	-3%	-8%	-6%	-27%
O=S(=O)(c1ccc(NC(=S)NC2CCCC2)cc1)N1CCCC1	-33%	?	-12%	15µM*	-7%	-17%
CCOC(=O)c1cc(C(=O)OCC)c(=O)[nH]c1C	-10%	-9	-3%	-9%	14%	26%
O=S(=O)(Nc1cccc(F)c1)c1cccc2nsnc12	1%	-5	-7%	3%	23%	3%
Cc1ccccc1NC(=O)c1c(C)oc2ccc(O)c(CN3CCN(C)CC3)c12	-25%	·	3%	·	7%	-10%
COc1cccc(C2NC(CC(C)C)(C(=O)O)C3C(=O)N(Cc4ccccc4)C(=O)C23)c1O (stereo unspecified)	-7%	·	-7%	-1%	41%	2%
CC(OC(=O)c1nn(C)c(=O)c2ccccc12)C(=O)NC1CCCCC1C (stereo unspecified)	-2%	-7	1%	1%	21%	2%
COc1cc(-c2nc3sccn3c2Nc2cccc(C)c2)ccc1O	45µM*	·	-7%	·	?	13µM*
CCCNC(=O)c1ccc(Cn2c(=S)[nH]c3c([nH]c4ccc(OC)cc43)c2=O)cc1	?	-13	3%	-6%	24%	-18%
Cn1c(=O)c2c(ncn2CC(=O)Nc2cccc(S(=O)(=O)Nc3ccccc3F)c2)n(C)c1=O	-2%	-24	-9%	30µM*	?	-4%
Cc1nnc(SCC(=O)NC(C)(C)C)n1NCc1cccc(Br)c1	-10%	0	-3%	-8%	36%	-19%
SMILES	JMJD2A Tudor inh	PI5P4K alpha inh	KAT2A inh	PLK1 PBD inh	HP1b chromo inh	BAZ2B inh
c1ccc(COc2cccc(CN3CCc4ccccc4C3)c2)cc1	56µM*	1	-6%	4%	21%	7%
NC(=O)C1CCN(Cc2cccc(OCc3ccccc3)c2)CC1	2.5µM*	-5	-13%	-5%	?	?
CCc1ccccc1N1CCN(S(=O)(=O)c2cc(OC)ccc2OC)CC1	-4%	·	-8%	5%	38%	10%
O=C(O)Cc1sc(-c2ccccc2)nc1-c1ccccc1	-21%	2	-20%	-20%	35%	-8%
O=C(O)CN1C(=O)/C(=C\c2cc(Br)ccc2OCc2ccccc2Cl)SC1=S	?	0	?	17µM*	-20%	45µM*
CCOc1cc(/C=C2/SC(=S)N(Cc3ccccc3)C2=O)ccc1O	50µM*	6	-13%	13%	?	22µM*
Cc1cc(Cl)ccc1OCC(=O)N(Cc1ccc(N(C)C)cc1)CC1CCCO1 (stereo unspecified)	28µM*	·	-13%	·	?	11µM*
COc1cc(NC(=S)NC(C)(C)C)c(OC)cc1Cl	?	-1	-1%	?	-7%	-37%
CCCCN(C)C(=O)c1cn(C)c2ccc(S(=O)(=O)N3CCC(C)CC3)cc2c1=O	-3%	-3	-13%	-2%	39%	-3%
CCOC(=O)c1c(Oc2ccc(OC)cc2)nnc(-c2ccccc2)c1-c1ccccc1	-19%	·	-7%	·	39%	-13%
CC(OC(=O)c1ccccc1C(=O)O)c1ccccc1 (stereo unspecified)	-10%	10	·	-4%	48%	·
CC(=O)c1ccc(NC2=C(N3CCOCC3)C(=O)c3ccccc3C2=O)cc1	40µM*	·	1%	-16%	28µM*	28µM*
CCCNC(=O)C1(C)CCCN(C(=O)c2sccc2C)C1 (stereo unspecified)	·	-2	·	-3%	·	·
CCOc1ccc(CCNC(=O)COC(=O)c2cc(S(=O)(=O)N3CCOCC3)ccc2F)cc1OCC	2%	3	4%	-6%	17%[57 µM]	?
COc1ccc2c(c1)c(=O)oc1cc(OCC(=O)NC3CC3)ccc12	-34%	-28	-3%	-11%	4%	?
O=C(N/N=C/c1cc(O)ccc1Br)c1cccnc1	45µM*	0	-10%	-6%	42%	7.1µM*
CC(NC1CCCC1)C(=O)Nc1ccccc1-c1ccccc1 (stereo unspecified)	2µM*	·	-2%	-2%	?	79µM*

High-throughput results as filed in PubChem.
